In the supplement of paper PMC10849652:
About 7,900 targets were measured; listed, in parts, are those with a hit and a random draw of the rest. About 0.6% of all pairs of compound and target were hits.

Legend:
Assay in all cases: log2 fold change, soluble protein after heating vs DMSO (PISA); higher = thermal stabilisation; K562 cells, 10 uM, 30 min; active = over 0.2 and 3.5 SD of the protein, either way, in both replicates (recomputed)
[1] = compound: COC1=CC=C(C=C1)CN2C=CC3=C2C=C(C=C3)C(=O)NO
Outline: (§1)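 Quantification of soluble protein used TMTpro 16plex LC-MS/MS, with channel sums equalised. Samples were the supernatant after 21,000xg for 90 min of pooled aliquots from K562 cells (2×10^6 cells/mL) treated with 10 μM compound for 30 min, heated for 3 min over 48°C-58°C, and extracted in PBS with 0.5% NP-40 at 4°C. Values, from duplicates, describe thermal stability against control samples on a log2 fold-change scale.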

filanesib = compound: CON(C)C(=O)N1N=C(c2cc(F)ccc2F)S[C@@]1(CCCN)c1ccccc1 [filanesib]
Outline: as §1

zotarolimus = compound: CO[C@H]1C[C@@H]2CC[C@@H](C)[C@@](O)(O2)C(=O)C(=O)N2CCCC[C@H]2C(=O)O[C@H]([C@H](C)C[C@@H]2CC[C@H](n3cnnn3)[C@H](OC)C2)CC(=O)[C@H](C)/C=C(\C)[C@@H](O)[C@@H](OC)C(=O)[C@H](C)C[C@H](C)/C=C/C=C/C=C/1C [zotarolimus]
Outline: as §1

idasanutlin = compound: COc1cc(C(=O)O)ccc1NC(=O)[C@@H]1N[C@@H](CC(C)(C)C)[C@](C#N)(c2ccc(Cl)cc2F)[C@H]1c1cccc(Cl)c1F [idasanutlin]
Outline: as §1

[2] = compound: COc1cc2nc(-c3cc(F)ccc3O)nc(N[C@@H]3CNC[C@H]3C(C)(C)O)c2cc1OC
Outline: as §1

gefitinib = compound: COc1cc2ncnc(Nc3ccc(F)c(Cl)c3)c2cc1OCCCN1CCOCC1 [gefitinib]
Outline: as §1

lapatinib = compound: CS(=O)(=O)CCNCc1ccc(-c2ccc3ncnc(Nc4ccc(OCc5cccc(F)c5)c(Cl)c4)c3c2)o1 [lapatinib]
Outline: as §1

[3] = compound: CS(=O)(=O)c1ccc(-c2cnc(N)c(C(=O)Nc3ccccc3)n2)cc1
Outline: as §1

crizotinib = compound: C[C@@H](Oc1cc(-c2cnn(C3CCNCC3)c2)cnc1N)c1c(Cl)ccc(F)c1Cl [crizotinib]
Outline: as §1

[4] = compound: C[C@@H]1COCCN1C2=NC(=NC(=C2)C3(CC3)S(=O)(=O)C)C4=C5C=CNC5=CC=C4
Outline: as §1

[5] = compound: C[C@H](C1=CC=C(C=C1)C(=O)NC2=C3C=CNC3=NC=C2)N
Outline: as §1

duvelisib = compound: C[C@H](Nc1ncnc2nc[nH]c12)c1cc2cccc(Cl)c2c(=O)n1-c1ccccc1 [duvelisib]
Outline: as §1

tozasertib = compound: Cc1cc(Nc2cc(N3CCN(C)CC3)nc(Sc3ccc(NC(=O)C4CC4)cc3)n2)n[nH]1 [tozasertib]
Outline: as §1

[6] = compound: Cc1cc(SCc2sc(-c3ccc(C(F)(F)F)cc3)nc2C)ccc1OCC(=O)O
Outline: as §1

doramapimod = compound: Cc1ccc(-n2nc(C(C)(C)C)cc2NC(=O)Nc2ccc(OCCN3CCOCC3)c3ccccc23)cc1 [doramapimod]
Outline: as §1

ispinesib = compound: Cc1ccc(C(=O)N(CCCN)[C@@H](c2nc3cc(Cl)ccc3c(=O)n2Cc2ccccc2)C(C)C)cc1 [ispinesib]
Outline: as §1

alisertib = compound: COc1cc(Nc2ncc3c(n2)-c2ccc(Cl)cc2C(c2c(F)cccc2OC)=NC3)ccc1C(=O)O [alisertib]
Outline: as §1

[7] = compound: COc1cccc2cc(-c3nc([C@H]4CC[C@H](C(=O)O)CC4)n4ncnc(N)c34)[nH]c12
Outline: as §1

pictilisib = compound: CS(=O)(=O)N1CCN(Cc2cc3nc(-c4cccc5[nH]ncc45)nc(N4CCOCC4)c3s2)CC1 [pictilisib]
Outline: as §1

gandotinib = compound: Cc1cc(Nc2cc(CN3CCOCC3)c3nc(C)c(Cc4ccc(Cl)cc4F)n3n2)n[nH]1 [gandotinib]
Outline: as §1

Measured: log2 fold change

UBE3B (UniProt Q7Z3V4)
UniProt Q7Z3V4, sequence (Q7Z3V4 whole entry, looked up): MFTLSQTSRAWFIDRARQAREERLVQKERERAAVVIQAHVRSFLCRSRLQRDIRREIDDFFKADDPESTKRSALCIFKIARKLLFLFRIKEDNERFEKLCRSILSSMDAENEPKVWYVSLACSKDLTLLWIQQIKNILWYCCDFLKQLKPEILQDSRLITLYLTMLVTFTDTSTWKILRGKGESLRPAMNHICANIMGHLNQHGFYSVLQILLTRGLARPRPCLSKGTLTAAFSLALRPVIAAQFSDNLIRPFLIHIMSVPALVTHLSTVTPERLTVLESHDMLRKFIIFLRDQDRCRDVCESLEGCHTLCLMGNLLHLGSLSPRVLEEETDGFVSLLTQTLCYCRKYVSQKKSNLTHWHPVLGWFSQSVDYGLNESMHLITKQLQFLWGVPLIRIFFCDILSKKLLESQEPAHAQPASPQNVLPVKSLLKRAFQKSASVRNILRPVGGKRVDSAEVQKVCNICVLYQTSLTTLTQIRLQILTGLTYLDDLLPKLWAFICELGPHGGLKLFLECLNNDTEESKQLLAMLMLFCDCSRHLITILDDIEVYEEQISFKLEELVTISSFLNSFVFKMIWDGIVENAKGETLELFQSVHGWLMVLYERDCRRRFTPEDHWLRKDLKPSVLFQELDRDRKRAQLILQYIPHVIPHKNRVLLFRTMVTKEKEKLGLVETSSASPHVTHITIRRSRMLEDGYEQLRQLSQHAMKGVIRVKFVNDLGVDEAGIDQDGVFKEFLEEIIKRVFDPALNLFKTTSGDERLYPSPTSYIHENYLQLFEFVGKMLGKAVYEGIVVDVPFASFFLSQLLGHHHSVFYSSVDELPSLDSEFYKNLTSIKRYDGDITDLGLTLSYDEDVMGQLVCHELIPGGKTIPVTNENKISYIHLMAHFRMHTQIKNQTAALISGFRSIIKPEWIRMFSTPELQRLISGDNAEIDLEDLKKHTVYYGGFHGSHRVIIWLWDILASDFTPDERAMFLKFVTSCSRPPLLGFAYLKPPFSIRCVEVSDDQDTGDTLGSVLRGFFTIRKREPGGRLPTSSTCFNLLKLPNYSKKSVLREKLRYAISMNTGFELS
inactive: [1] 0.03 | filanesib 0.058 | zotarolimus 0.086 | idasanutlin 0.065 | [2] 0.247 | gefitinib -0.037 | lapatinib 0.212 | [3] 0.106 | crizotinib -0.133 | [4] 0.254 | [5] -0.108 | duvelisib 0.141 | tozasertib -0.109 | [6] 0.021 | doramapimod -0.055 | ispinesib 0.178

TUT4 (UniProt Q5TAX3)
UniProt Q5TAX3, sequence (Q5TAX3 whole entry, looked up): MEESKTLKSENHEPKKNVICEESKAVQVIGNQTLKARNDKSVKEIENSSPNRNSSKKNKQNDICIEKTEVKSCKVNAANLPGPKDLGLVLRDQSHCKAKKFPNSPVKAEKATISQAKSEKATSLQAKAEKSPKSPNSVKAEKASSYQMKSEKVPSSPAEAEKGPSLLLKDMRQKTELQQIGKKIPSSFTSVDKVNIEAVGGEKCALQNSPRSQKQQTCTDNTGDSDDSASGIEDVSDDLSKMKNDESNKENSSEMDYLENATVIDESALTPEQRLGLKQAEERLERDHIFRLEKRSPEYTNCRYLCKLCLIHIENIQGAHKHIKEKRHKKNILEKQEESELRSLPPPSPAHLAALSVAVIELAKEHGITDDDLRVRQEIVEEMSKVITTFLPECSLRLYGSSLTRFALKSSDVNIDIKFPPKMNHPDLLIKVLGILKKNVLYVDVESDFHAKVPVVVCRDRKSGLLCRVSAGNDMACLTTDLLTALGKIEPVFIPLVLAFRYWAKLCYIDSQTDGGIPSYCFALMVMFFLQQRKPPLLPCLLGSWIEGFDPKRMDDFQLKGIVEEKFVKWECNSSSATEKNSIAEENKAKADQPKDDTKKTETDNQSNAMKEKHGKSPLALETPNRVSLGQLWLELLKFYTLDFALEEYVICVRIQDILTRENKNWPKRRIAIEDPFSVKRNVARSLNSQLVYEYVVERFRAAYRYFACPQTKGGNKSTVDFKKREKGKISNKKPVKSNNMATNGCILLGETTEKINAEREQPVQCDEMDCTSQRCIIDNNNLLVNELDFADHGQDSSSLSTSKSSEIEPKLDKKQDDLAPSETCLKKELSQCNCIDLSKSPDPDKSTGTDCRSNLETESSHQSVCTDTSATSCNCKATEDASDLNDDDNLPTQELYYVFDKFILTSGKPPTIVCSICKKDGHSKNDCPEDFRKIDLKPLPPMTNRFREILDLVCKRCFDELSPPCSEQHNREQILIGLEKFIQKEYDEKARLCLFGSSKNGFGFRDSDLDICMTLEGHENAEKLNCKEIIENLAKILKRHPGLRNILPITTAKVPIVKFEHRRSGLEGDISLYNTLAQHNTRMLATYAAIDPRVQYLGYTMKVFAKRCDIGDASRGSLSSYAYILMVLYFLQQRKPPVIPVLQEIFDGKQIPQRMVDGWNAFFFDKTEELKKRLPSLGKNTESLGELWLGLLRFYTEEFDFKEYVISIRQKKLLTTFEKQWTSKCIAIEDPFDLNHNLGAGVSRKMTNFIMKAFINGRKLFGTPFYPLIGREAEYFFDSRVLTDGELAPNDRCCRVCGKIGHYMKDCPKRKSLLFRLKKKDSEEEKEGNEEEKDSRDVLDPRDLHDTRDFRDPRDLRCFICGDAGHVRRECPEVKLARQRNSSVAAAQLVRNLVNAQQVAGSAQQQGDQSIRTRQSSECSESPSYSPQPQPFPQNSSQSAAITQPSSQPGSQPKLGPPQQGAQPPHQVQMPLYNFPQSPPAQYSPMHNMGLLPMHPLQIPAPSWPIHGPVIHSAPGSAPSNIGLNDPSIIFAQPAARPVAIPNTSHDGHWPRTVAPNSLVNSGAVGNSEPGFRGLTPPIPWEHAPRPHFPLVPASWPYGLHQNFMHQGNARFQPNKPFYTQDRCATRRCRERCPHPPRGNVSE
inactive: [1] -0.265 | filanesib 0.092 | zotarolimus -0.237 | alisertib -0.02 | [2] 0.158 | gefitinib 0.051 | [7] -0.025 | lapatinib 0.021 | pictilisib 0.009 | [3] 0.069 | crizotinib 0.075 | [4] -0.286 | [5] 0.095 | duvelisib 0.166 | gandotinib 0.024 | tozasertib 0.044 | [6] 0.195 | doramapimod -0.003 | ispinesib -0.124

TRABD (UniProt Q9H4I3)
UniProt Q9H4I3, sequence (Q9H4I3 whole entry, looked up): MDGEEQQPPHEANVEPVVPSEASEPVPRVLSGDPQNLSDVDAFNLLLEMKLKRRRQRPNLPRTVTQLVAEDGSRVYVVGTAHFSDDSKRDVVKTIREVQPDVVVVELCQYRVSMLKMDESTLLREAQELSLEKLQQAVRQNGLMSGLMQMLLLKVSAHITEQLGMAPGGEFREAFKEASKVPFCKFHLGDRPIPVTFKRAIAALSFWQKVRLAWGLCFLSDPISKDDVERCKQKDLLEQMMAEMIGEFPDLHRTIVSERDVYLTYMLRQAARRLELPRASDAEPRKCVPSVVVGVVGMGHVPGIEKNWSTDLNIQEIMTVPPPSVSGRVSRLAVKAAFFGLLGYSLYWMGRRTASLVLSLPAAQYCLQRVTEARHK
inactive: [1] 0.001 | filanesib 0.051 | zotarolimus 0.11 | idasanutlin 0.167 | alisertib -0.109 | [2] 0.198 | gefitinib 0.149 | [7] -0.006 | lapatinib 0.081 | pictilisib 0.15 | [3] -0.041 | crizotinib 0.174 | [4] 0.097 | [5] -0.062 | gandotinib 0.059 | tozasertib 0.009 | doramapimod 0.025
active: ispinesib 0.597

TRIM4 (UniProt Q9C037)
UniProt Q9C037, sequence (Q9C037 whole entry, looked up): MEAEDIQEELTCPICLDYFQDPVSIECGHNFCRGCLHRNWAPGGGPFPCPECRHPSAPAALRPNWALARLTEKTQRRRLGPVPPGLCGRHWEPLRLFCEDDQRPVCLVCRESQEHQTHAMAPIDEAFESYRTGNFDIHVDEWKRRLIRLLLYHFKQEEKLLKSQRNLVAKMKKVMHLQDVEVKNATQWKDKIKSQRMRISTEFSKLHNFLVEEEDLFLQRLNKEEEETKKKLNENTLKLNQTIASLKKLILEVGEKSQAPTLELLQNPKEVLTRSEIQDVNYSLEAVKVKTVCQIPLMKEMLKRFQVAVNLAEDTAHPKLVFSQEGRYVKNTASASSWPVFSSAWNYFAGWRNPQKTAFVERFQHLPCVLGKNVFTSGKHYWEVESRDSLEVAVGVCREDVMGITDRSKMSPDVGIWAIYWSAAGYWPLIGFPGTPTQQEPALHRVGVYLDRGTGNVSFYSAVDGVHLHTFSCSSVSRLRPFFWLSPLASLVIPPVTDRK
inactive: [1] -0.066 | filanesib 0.003 | zotarolimus 0.056 | idasanutlin -0.208 | alisertib -0.088 | [2] 0.129 | gefitinib -0.155 | [7] -0.137 | lapatinib -0.011 | pictilisib 0.202 | [3] 0.114 | crizotinib 0.045 | [4] 0.037 | [5] 0.061 | gandotinib -0.023 | tozasertib 0.023 | doramapimod 0.092 | ispinesib -0.033

UTP3 (UniProt Q9NQZ2)
UniProt Q9NQZ2, sequence (Q9NQZ2 whole entry, looked up): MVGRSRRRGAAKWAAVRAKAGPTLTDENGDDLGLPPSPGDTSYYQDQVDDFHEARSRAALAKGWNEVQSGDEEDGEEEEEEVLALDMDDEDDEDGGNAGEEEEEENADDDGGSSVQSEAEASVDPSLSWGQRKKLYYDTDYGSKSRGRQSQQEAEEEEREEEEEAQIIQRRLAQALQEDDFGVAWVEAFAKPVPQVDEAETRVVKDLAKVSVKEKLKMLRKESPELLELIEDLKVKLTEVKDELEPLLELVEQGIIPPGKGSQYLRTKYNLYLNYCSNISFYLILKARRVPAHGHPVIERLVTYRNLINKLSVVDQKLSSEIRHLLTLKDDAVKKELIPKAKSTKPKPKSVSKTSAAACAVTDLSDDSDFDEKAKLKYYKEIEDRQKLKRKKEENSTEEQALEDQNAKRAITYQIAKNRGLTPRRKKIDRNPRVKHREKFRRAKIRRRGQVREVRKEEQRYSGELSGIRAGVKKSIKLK
inactive: [1] -0.058 | filanesib 0.368 | zotarolimus 0.125 | idasanutlin 0.26 | alisertib -0.09 | [2] -0.074 | [7] -0.067 | lapatinib 0.204 | pictilisib -0.06 | [3] 0.015 | crizotinib 0.061 | [4] -0.494 | [5] 0.363 | duvelisib -0.133 | gandotinib 0.17 | tozasertib 0.017 | [6] -0.04 | doramapimod 0.099 | ispinesib -0.144

XRCC1 (UniProt P18887)
inactive: [1] -0.129 | filanesib 0.088 | zotarolimus -0.018 | idasanutlin -0.045 | pictilisib -0.065 | [3] 0 | crizotinib 0.093 | [4] 0.087 | [5] 0.049 | duvelisib 0.133 | gandotinib -0.019 | tozasertib -0.235 | [6] -0.132 | doramapimod -0.101 | ispinesib 0.062

TMEM184C (UniProt Q9NVA4)
UniProt Q9NVA4, sequence (Q9NVA4 whole entry, looked up): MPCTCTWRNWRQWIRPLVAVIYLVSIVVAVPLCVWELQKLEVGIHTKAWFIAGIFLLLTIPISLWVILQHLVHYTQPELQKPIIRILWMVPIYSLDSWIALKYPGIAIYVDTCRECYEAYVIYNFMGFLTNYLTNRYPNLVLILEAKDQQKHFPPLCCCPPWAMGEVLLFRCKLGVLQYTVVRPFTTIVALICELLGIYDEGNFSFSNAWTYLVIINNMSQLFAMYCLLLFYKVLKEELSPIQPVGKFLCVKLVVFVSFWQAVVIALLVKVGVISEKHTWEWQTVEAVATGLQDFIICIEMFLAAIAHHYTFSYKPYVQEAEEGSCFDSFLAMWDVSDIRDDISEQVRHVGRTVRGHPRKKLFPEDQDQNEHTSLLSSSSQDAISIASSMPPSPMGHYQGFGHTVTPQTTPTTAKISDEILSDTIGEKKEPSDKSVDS
inactive: [1] -0.006 | filanesib 0.162 | zotarolimus -0.11 | idasanutlin -0.112 | alisertib 0.059 | gefitinib -0.043 | [7] 0.077 | pictilisib 0.162 | [3] 0.117 | crizotinib -0.267 | [4] 0.019 | [5] -0.049 | duvelisib -0.046 | gandotinib -0.038 | tozasertib 0.046 | [6] 0.036 | doramapimod 0.019
active: ispinesib -0.365

TRAM1 (UniProt Q15629)
UniProt Q15629, sequence (Q15629 whole entry, looked up): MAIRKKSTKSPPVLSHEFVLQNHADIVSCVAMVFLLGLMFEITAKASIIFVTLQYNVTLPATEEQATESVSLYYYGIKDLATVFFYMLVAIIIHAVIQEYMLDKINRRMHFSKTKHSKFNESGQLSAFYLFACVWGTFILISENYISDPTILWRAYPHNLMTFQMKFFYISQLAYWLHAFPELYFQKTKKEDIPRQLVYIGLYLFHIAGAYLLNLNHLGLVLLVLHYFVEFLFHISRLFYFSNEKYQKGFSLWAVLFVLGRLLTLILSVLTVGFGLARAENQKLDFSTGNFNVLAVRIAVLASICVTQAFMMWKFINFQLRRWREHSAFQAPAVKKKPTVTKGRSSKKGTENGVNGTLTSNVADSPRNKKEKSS
inactive: [1] -0.188 | filanesib -0.218 | zotarolimus -0.103 | idasanutlin -0.119 | alisertib -0.067 | [2] 0.24 | gefitinib -0.066 | [7] 0.005 | lapatinib -0.092 | pictilisib -0.163 | [3] 0.075 | [4] 0.017 | [5] 0.014 | duvelisib -0.003 | tozasertib -0.124 | [6] 0.09 | doramapimod -0.119
active: crizotinib -0.587 | gandotinib -0.47 | ispinesib -0.964

UBA52 (UniProt P62987)
inactive: [1] 0 | filanesib 0.519 | zotarolimus -0.171 | idasanutlin 0.308 | alisertib -0.131 | [2] -0.203 | [7] -0.275 | lapatinib 0.141 | pictilisib -0.177 | [3] -0.065 | crizotinib -0.02 | [5] 0.364 | gandotinib 0.44 | tozasertib 0.053 | doramapimod 0.118 | ispinesib -0.165
active: [4] -0.909
